Measurements reported in the supplement of paper PMC11732987, “Enantioselective OTUD7B fragment discovery through chemoproteomics screening and high-throughput optimisation” (Communications Chemistry, 2025).

Tests used:
Experiment in all cases: log2 ratio of Biotin-Ahx-Ub-VS probe labelling (fragment/DMSO); higher = less target engagement (more negative = stronger competition), active = hit call of the paper (q ≤ 0.05, log2 ratio ≤ -1)
Conditions in all cases: compound concentration: 200 uM; treatment time: 3 h
[1] = target: T1, OTUD6B (UniProt Q8N6M0)
T1 sequence (whole entry): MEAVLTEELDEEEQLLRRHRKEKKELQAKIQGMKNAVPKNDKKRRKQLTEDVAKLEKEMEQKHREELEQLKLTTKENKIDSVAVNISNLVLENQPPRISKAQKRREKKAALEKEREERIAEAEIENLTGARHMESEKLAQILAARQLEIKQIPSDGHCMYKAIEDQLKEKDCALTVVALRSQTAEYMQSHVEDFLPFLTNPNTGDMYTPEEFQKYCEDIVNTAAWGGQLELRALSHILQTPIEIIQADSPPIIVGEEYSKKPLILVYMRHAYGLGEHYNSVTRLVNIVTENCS
Method in brief: (§1)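 HEK293T lysate in Tris/CHAPS/IGEPAL buffer with protease inhibitors (495 µg per sample) was given fragment at 200 µM or vehicle for 3 h, in triplicate. It then received Biotin-Ahx-Ub-VS at 0.5 µM final for 1 h. Labelled DUBs were NeutrAvidin-enriched, digested with LysC and trypsin, and run by diaPASEF LC-MS/MS. Values are average log2 fragment/vehicle ratios by unpaired t-test on global-median-normalised Spectronaut quantities of proteins with ≥2 unique peptides.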

[2] = target: T2, OTUD7B (UniProt Q6GQQ9)
T2 sequence (whole entry): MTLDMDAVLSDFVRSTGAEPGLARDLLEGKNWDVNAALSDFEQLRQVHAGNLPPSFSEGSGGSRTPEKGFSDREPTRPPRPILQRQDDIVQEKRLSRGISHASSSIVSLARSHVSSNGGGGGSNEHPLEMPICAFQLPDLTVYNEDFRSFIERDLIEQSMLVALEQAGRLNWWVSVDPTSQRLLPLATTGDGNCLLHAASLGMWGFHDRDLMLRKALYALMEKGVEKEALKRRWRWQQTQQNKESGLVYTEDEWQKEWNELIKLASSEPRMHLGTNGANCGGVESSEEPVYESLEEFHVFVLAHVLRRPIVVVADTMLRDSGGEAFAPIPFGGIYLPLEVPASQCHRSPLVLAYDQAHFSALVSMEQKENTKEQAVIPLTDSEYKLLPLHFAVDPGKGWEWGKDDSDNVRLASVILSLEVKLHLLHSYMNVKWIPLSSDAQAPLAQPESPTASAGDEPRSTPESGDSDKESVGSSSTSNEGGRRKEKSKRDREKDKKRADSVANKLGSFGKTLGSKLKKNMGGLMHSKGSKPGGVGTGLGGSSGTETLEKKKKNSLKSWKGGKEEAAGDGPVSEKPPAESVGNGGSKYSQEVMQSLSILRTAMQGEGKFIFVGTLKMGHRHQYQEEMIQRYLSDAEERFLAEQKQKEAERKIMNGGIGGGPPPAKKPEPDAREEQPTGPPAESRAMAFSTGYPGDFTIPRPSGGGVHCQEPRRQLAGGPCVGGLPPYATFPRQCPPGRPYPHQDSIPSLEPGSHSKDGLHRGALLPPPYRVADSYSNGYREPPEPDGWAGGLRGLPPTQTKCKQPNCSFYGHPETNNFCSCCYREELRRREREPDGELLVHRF
Method in brief: as §1

[3] = target: PRPF8 (UniProt Q6P2Q9)
Method in brief: as §1

[4] = target: T3, PSMD7 (UniProt P51665)
T3 sequence (whole entry): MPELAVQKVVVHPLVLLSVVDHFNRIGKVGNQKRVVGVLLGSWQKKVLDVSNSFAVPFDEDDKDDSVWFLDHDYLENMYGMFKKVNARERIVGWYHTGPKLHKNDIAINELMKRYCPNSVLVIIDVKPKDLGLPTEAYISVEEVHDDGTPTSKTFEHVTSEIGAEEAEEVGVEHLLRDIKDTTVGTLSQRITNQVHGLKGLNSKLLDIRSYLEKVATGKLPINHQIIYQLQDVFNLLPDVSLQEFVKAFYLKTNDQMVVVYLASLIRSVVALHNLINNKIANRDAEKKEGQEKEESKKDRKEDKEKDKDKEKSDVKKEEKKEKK
Method in brief: as §1

[5] = target: UCHL1 (UniProt P09936)
UCHL1, sequence (P09936 whole entry, looked up): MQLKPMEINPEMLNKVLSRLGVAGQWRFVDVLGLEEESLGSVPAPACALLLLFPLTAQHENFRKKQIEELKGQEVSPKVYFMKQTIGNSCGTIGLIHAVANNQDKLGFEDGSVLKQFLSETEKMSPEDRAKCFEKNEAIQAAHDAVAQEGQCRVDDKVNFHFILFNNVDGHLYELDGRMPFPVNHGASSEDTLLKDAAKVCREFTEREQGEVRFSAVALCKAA
Method in brief: as §1

[6] = target: T4, UCHL3 (UniProt P15374)
T4 sequence (whole entry): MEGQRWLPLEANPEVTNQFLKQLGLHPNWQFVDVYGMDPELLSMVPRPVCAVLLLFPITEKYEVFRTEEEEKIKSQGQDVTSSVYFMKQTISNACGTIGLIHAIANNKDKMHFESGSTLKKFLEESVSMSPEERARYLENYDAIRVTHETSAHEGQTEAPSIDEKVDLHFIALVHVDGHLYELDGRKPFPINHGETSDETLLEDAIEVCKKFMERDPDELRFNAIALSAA
Method in brief: as §1

[7] = target: T5, UCHL5 (UniProt Q9Y5K5)
T5 sequence (whole entry): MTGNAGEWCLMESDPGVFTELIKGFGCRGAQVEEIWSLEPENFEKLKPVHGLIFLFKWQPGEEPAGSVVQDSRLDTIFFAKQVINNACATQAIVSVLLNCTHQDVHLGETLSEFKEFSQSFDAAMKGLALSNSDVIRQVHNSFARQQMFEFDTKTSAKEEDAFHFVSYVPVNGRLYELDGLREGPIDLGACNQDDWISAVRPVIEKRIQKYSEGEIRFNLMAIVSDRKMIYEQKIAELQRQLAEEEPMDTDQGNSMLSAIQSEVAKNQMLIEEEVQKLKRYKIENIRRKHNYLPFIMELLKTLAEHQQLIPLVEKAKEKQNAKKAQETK
Method in brief: as §1

[8] = target: USP10 (UniProt Q14694)
USP10, sequence (Q14694 whole entry): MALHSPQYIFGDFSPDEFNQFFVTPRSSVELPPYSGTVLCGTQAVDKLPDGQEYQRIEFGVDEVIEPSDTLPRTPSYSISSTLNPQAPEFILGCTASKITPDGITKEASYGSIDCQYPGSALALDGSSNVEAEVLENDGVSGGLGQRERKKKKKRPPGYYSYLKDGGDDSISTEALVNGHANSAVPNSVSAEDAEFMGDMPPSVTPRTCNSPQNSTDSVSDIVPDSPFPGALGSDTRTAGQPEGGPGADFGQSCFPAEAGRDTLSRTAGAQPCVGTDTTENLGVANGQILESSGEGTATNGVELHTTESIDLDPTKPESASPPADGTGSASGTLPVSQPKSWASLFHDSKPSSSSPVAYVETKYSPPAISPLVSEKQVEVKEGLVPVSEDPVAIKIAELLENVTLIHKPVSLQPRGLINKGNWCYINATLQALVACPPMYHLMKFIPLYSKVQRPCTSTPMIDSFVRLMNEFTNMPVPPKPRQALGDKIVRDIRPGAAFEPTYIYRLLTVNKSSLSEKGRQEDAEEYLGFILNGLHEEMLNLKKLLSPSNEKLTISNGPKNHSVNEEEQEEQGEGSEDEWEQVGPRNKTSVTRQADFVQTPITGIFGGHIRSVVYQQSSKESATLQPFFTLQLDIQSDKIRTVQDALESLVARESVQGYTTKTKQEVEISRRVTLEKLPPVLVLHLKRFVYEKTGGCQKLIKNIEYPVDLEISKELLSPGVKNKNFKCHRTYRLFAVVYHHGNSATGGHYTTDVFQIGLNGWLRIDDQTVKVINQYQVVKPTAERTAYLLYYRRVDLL
Method in brief: as §1

[9] = target: T6, USP15 (UniProt Q9Y4E8)
T6 sequence (whole entry): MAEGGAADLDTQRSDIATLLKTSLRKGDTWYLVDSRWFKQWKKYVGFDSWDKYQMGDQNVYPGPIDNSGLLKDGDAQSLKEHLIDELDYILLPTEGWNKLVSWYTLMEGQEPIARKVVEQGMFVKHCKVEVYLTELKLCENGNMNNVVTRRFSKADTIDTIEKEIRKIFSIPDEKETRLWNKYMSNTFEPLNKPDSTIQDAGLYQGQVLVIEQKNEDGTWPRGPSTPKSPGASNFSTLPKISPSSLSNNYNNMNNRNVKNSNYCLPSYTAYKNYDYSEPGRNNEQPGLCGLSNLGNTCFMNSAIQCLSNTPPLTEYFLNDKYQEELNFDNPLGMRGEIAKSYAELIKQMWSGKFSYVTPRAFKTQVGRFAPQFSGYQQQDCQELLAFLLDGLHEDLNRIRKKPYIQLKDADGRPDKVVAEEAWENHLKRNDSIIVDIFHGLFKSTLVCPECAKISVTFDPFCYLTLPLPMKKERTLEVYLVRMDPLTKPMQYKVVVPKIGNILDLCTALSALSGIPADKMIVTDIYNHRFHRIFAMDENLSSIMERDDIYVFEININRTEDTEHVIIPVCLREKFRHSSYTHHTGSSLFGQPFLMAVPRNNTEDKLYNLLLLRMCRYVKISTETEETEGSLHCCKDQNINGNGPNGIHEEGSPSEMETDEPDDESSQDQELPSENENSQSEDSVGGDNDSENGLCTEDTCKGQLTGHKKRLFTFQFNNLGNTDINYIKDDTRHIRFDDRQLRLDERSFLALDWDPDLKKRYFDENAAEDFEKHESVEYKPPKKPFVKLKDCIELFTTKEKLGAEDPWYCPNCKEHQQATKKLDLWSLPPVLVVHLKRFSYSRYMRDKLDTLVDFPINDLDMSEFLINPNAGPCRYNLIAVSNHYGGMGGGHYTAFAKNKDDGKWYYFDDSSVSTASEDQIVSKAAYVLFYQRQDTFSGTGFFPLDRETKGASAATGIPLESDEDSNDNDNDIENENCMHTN
Method in brief: as §1

[10] = target: USP16 (UniProt Q9Y5T5)
USP16, sequence (Q9Y5T5 whole entry, looked up): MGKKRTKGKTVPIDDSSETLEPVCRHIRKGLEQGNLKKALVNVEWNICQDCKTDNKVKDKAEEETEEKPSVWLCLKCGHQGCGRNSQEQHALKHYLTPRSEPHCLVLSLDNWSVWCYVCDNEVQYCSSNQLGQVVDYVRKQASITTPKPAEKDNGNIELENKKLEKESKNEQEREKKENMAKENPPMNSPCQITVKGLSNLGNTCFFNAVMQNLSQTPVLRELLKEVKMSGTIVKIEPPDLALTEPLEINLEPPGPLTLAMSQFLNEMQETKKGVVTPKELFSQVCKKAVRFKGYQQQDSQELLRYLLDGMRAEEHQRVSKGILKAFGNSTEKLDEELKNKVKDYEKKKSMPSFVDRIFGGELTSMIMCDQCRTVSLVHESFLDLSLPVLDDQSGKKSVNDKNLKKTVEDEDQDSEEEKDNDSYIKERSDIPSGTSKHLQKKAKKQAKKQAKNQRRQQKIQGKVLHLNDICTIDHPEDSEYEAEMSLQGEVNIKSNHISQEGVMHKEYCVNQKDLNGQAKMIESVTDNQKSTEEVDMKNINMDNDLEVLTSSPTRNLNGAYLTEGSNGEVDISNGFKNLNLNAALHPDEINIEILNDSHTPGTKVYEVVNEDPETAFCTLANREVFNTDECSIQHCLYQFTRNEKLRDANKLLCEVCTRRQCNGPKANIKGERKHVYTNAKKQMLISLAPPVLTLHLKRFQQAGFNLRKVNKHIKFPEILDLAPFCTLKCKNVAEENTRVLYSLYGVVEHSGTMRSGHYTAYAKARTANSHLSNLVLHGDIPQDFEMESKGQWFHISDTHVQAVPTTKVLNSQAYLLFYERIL
Method in brief: as §1

Measured: log2 ratio of Biotin-Ahx-Ub-VS probe labelling

O=C(CCl)N1CCCCCC1c1ncon1 (stereo not given)
inactive: [1] -0.149 | [2] -0.512 | [3] -0.173 | [4] -0.174 | [6] 0.279 | [7] -0.229 | [8] -0.0372 | [9] -0.142 | [10] -0.0478
active: [5] -1.82
